# According to the supplement of paper PMC11732987, “Enantioselective OTUD7B fragment discovery through chemoproteomics screening and high-throughput optimisation” (Communications Chemistry, 2025):
# Compound: ClCC(=O)N1CCC(CC#N)C1
# Experiment: log2 ratio of Biotin-Ahx-Ub-VS probe labelling (compound/DMSO); higher = less target engagement, active = hit call of the paper (q ≤ 0.05, log2 ratio ≤ -1)
# Details: compound concentration: 50uM; treatment time: 3 h
# Protocol: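 Round 2 competitive ABPP in HEK293T lysate. Purified HTC-D2B compounds were tested at 50 and 200 µM for 3 h, followed by Biotin-Ahx-Ub-VS enrichment and diaPASEF LC-MS/MS. Values are the average log2 ratio (compound/DMSO) from an unpaired t-test (n=3 treated, n=26 DMSO).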
# Chain of UniProt Q53GS9 (Q53GS9 whole entry): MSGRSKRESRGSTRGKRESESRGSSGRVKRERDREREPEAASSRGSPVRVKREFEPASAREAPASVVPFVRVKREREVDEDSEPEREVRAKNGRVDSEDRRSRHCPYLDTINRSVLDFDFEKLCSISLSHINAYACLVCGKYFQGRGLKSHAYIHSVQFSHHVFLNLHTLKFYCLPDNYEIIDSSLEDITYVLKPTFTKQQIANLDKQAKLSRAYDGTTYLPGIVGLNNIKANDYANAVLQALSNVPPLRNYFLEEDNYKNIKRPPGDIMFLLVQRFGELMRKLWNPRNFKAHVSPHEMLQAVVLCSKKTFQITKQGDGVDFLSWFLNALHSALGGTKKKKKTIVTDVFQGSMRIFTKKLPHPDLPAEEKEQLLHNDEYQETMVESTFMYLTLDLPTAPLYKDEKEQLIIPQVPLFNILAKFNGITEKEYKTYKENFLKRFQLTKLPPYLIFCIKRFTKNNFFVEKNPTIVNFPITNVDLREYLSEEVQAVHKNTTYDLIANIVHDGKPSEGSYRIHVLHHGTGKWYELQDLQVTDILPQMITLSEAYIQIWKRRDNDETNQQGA
# Chain of UniProt Q96JH7 (Q96JH7 whole entry): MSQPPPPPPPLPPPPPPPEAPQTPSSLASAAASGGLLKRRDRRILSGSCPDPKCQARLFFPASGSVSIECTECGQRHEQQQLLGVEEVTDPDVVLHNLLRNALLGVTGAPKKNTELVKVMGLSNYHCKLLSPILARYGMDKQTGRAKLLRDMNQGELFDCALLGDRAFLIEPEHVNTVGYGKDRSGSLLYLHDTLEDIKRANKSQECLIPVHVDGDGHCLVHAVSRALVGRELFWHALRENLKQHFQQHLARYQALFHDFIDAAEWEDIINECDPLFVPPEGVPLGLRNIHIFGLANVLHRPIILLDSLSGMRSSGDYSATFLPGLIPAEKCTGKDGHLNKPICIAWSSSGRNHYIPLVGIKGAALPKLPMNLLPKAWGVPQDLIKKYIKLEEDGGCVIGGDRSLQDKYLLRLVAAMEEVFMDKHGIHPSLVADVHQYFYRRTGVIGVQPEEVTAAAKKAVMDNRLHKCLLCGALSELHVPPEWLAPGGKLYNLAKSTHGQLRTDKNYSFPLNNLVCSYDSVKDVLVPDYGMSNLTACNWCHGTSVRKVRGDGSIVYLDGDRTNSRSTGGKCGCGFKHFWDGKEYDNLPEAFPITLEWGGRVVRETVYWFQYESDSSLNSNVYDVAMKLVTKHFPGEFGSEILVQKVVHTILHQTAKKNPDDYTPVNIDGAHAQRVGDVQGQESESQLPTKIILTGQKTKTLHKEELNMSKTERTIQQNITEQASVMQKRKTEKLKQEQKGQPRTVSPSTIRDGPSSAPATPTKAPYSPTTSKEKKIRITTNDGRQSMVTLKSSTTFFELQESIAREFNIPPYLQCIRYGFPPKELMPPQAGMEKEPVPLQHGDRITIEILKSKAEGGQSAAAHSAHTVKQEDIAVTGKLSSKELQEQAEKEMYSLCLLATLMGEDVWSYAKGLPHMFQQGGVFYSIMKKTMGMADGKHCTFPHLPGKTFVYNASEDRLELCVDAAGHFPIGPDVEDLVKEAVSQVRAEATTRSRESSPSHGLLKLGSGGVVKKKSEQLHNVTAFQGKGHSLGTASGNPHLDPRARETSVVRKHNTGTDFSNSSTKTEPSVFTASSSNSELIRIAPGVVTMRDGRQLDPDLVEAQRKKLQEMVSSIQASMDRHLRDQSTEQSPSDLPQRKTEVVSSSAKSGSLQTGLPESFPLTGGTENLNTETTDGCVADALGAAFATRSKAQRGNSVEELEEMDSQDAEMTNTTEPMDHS
# Chain of UniProt Q5VVQ6 (Q5VVQ6 whole entry): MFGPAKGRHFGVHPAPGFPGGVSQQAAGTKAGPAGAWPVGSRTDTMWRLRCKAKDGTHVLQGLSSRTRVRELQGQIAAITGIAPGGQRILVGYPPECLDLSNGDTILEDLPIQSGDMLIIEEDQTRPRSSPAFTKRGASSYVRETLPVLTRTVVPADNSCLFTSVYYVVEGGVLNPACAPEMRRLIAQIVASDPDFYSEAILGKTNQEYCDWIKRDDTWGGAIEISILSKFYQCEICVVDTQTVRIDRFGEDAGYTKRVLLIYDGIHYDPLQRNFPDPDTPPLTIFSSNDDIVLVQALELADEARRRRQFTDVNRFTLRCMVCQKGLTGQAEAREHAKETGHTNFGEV
# Chain of UniProt Q8NB14 (Q8NB14 whole entry): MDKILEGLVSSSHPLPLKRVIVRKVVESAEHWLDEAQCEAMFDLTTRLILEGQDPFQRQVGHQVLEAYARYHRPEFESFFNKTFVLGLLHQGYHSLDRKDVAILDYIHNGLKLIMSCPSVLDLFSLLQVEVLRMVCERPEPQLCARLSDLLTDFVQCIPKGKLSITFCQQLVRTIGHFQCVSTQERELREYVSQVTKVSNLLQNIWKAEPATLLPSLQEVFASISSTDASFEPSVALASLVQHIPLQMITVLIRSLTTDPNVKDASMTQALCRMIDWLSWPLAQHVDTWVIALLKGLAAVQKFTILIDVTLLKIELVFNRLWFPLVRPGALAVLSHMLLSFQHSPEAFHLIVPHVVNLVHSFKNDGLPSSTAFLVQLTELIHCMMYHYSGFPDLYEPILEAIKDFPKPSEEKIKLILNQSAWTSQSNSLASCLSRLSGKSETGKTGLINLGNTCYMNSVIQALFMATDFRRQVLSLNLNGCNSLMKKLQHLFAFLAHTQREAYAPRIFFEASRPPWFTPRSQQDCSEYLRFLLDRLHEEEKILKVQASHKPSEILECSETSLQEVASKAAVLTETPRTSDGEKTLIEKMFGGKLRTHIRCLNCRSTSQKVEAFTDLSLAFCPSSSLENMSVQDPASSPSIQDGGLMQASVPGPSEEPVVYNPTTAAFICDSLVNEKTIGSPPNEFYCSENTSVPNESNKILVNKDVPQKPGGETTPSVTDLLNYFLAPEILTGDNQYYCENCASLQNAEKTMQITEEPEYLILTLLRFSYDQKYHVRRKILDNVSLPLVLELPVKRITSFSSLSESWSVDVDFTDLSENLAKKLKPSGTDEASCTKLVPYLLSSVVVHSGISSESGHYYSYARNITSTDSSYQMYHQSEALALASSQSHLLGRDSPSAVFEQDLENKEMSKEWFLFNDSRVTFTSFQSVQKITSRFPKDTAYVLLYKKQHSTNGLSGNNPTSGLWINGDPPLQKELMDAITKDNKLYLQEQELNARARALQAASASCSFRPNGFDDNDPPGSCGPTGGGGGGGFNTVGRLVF
# Chain of UniProt Q8TE49 (Q8TE49 whole entry): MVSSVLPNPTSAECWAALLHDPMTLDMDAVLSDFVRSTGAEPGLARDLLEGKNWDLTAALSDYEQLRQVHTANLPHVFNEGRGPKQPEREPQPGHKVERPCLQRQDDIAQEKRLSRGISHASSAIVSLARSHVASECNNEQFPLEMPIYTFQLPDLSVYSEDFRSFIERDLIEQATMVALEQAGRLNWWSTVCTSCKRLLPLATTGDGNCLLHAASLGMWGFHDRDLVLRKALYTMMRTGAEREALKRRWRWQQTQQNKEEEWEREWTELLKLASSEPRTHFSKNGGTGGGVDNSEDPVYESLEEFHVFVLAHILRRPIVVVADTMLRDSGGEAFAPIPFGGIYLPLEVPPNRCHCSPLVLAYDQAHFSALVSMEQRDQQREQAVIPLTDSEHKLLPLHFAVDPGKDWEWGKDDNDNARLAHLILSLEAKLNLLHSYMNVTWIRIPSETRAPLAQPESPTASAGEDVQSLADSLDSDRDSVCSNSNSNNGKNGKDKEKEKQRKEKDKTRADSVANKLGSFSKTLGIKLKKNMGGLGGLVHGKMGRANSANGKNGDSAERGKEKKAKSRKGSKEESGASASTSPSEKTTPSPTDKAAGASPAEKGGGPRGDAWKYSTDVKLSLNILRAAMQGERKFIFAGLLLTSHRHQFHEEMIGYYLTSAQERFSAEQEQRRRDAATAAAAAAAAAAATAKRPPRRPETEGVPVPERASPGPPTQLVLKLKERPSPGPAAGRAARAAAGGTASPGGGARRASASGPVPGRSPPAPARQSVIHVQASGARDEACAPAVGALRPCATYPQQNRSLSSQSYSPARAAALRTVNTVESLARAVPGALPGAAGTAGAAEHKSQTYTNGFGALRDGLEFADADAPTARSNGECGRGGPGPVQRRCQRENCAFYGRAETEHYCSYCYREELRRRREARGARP
# Chain of UniProt Q5T2D3 (Q5T2D3 whole entry): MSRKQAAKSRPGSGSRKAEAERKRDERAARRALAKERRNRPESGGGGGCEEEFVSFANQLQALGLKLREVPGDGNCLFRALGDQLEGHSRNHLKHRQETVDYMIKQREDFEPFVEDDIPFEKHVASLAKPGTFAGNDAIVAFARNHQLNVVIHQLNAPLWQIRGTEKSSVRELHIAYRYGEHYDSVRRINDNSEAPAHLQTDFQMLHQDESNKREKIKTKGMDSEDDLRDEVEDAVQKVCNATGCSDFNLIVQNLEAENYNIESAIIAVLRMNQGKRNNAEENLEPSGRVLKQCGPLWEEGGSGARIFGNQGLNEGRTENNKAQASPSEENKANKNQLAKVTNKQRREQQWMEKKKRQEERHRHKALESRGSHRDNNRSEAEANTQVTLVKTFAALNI
# Chain of UniProt Q9Y5K5 (Q9Y5K5 whole entry): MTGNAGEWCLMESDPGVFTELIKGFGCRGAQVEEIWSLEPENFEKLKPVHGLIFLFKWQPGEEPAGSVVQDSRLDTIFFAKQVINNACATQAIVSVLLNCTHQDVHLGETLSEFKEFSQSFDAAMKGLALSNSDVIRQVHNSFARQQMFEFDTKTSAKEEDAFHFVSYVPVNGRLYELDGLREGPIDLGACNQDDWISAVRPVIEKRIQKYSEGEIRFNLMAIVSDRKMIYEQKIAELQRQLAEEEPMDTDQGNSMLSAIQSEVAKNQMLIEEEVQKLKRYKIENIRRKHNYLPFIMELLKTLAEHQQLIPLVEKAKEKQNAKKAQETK
row,Target,log2 ratio of Biotin-Ahx-Ub-VS probe labelling
1,USP39 (UniProt Q53GS9),-0.0848 (inactive)
2,UniProt Q5T2D3,-0.206 (inactive)
3,USP25 (UniProt Q9UHP3),-0.617 (inactive)
4,USP48 (UniProt Q86UV5),-0.0601 (inactive)
5,YOD1 (UniProt Q5VVQ6),-0.225 (inactive)
6,USP38 (UniProt Q8NB14),0.00826 (inactive)
7,UniProt Q8TE49,-0.317 (inactive)
8,VCPIP1 (UniProt Q96JH7),-0.405 (inactive)
9,UCHL5 (UniProt Q9Y5K5),-0.227 (inactive)

# Same assay, conditions: compound concentration: 200uM; treatment time: 3 h
row,Target,log2 ratio of Biotin-Ahx-Ub-VS probe labelling
1,USP39 (UniProt Q53GS9),0.0939 (inactive)
2,UniProt Q5T2D3,-0.203 (inactive)
3,USP25 (UniProt Q9UHP3),-2.11 (active)
4,USP48 (UniProt Q86UV5),-0.185 (inactive)
5,YOD1 (UniProt Q5VVQ6),0.00802 (inactive)
6,USP38 (UniProt Q8NB14),-0.302 (inactive)
7,UniProt Q8TE49,-0.54 (inactive)
8,VCPIP1 (UniProt Q96JH7),-0.311 (inactive)
9,UCHL5 (UniProt Q9Y5K5),-0.17 (inactive)
